Among the data in PubChem BioAssay (Tox21) are Potency and activity change, negative = cytotoxicity values, retold here.

Each structure is given as a SMILES string. Inconclusive results are not listed. Where a call stands in place of a potency, no number is given. Unmarked numbers belong to inactive results. Activity calls are given as the source filed them. Calls come from the whole dose curve; as a rule, active = well fitted cell-killing curve with a large enough effect in the repeat runs; inconclusive = weak or mixed curves; inactive = flat fitted curve, though single readings scatter.
Potency is the fitted concentration of half-maximal effect.

The nature of this assay: qHTS RealTime-Glo MT Cell Viability Assay in HepG2 cells - 24 hour (AID 1224867). Note: nearly all actives have a fitted effect of over 50% in size. Particulars: RealTime-Glo luminescence; series mostly up to 76.8 µM. From the text:
U.S. Tox21 Program National Center for Advancing Translational Sciences [NCATS] NIH Chemical Genomics Center [NCGC] U.S. Environmental Protection Agency [EPA] National Institutes of Environmental Health Sciences [NIEHS] National Toxicology Program [NTP] U.S. Food and Drug Administration [FDA] Tox21 Assay Overview: Measure of cell viability is critical in the cell-base assay. Analysis of cell viability is necessary for the characterization of cell responses to cytotoxic drugs and environmental stress. A RealTime-Glo MT Cell Viability Assay to monitor cell viability in real time of continues cell culture during 40 hours of compound treatment was used to screen Tox21 10K library compounds in HepG2 cells. The RealTime-Glo MT Cell Viability Assay is a nonlytic, homogeneous, bioluminescent method to measure cell viability in real time using a simple, plate-based method. The assay involves adding NanoLuc luciferase and a cell-permeant prosubstrate to cells in culture. Viable cells reduce the proprietary prosubstrate to generate a substrate for NanoLuc luciferase. This substrate diffuses from cells into the surrounding culture medium, where it is rapidly used by the NanoLuc Enzyme to produce a luminescent signal. The signal correlates with the number of viable cells, making the assay well suited for cytotoxicity studies.
Tox21 Assay Protocol Summary: The mixture of HepG2 cell suspension and reagents were dispensed at 600cells/6 ul/well in 1536-well tissue culture treated black solid bottom plates using a Multidrop dispenser. After the assay plates were incubated at a 37 C/5% CO2 incubator for 5 hours, 23 nL of compounds dissolved in DMSO, positive and negative controls was transferred to the assay plate by a pintool work station. The plates were incubated at 37 C for 40 hours. The luminescence intensity were measured at 0h, 8h, 16h, 24h, 32h and 40h time points using ViewLux plate reader during compound treatment.
On the technique in general: Quantitative high-throughput screening tests each substance at several concentrations.
As for `Clc1ccc(Cn2c(CN3CCCC3)nc3ccccc32)cc1`, the Potency entry is “inactive”.

As to `O=C1OC(=O)C2C3C=CC(C3)C12` (stereo not given), the Potency result was “inactive”.

In the case of `CC(C)(C)Cl`, the Potency result was “inactive”.

Regarding `CC1=CC[C@H](C(C)C)C=C1`, the Potency result is “inactive”.

Take `C=CC(=O)OCCOc1ccccc1`: the Potency result was “inactive”.

As to `O=C1c2ccccc2S(=O)(=O)N1CCCCN1CCN(c2ncccn2)CC1`, the Potency entry is “inactive”.

As for `NCC(=O)O`, the activity change, negative = cytotoxicity is 3.17% [at 15.8 µM].

`CCN(CC)CCNc1ccc(CNC=O)c2sc3ccc(OC)cc3c(=O)c12`: the Potency is 21.9 µM (active).

For the compound `CC1=CCCC(C)(C)C12CCC(C)O2` (stereo not given), the Potency result was “inactive”.

For `O=C(O)CC(=O)C(=O)O`, the Potency result is “inactive”.

Turning to `C[N+]1(CC2COC(c3ccccc3)(C3CCCCC3)O2)CCCCC1` (stereo not given), the Potency entry is “inactive”.

For the compound `CCCCCCCN`, the Potency result was “inactive”.

On to `CCCCC(CC)CN1C(=O)C2C3C=CC(C3)C2C1=O` (stereo not given), for which the Potency entry was “inactive”.

For `CC(=O)c1ccc2c(c1)N(CCCN(C)C)c1ccccc1S2`, the Potency entry was “inactive”.

`CCOC(=O)c1cccnc1`: the Potency entry is “inactive”.

Turning to `O=C(O)C1(C(=O)O)CCC1.[NH2-].[NH2-].[Pt+2]`, the Potency result is “inactive”.

Consider `CCOC(=O)COC(=O)c1cc(Oc2ccc(C(F)(F)F)cc2Cl)ccc1[N+](=O)[O-]`, for which the Potency result was “inactive”.

Regarding `CCCCCCCCCCCCN1CCCCCC1=O`, the Potency result is “inactive”.

Turning to `O=C1OC(CN2CCOCC2)CN1/N=C/c1ccc([N+](=O)[O-])o1` (stereo not given), the Potency entry is “inactive”.

For the compound `N=c1ccn2c(n1)O[C@H]1[C@H](O)[C@@H](CO)O[C@H]12`, the Potency entry is “inactive”.

On to `Nc1ccc([N+](=O)[O-])c(C(F)(F)F)c1`, for which the Potency result is “inactive”.

For the compound `O=C(O)c1ccccc1Cl`, the Potency result is “inactive”.

Consider `C/C=C/C(=O)CC`, for which the activity change, negative = cytotoxicity is 0.602% [at 15.8 µM].

Consider `C=C1[C@H]2CC[C@@H]3[C@H]2C(C)(C)CCC[C@]13C`, for which the Potency entry is “inactive”.

Regarding `CN(C)CCN(Cc1ccccc1)c1ccccn1`, the Potency result is “inactive”.

Regarding `COC(C)(C)CCO`, the Potency entry was “inactive”.

As for `CC1=CC=C(C(C)C)CC1`, the Potency result is “inactive”.

As to `Cc1cc(N)c2cc(NC(=O)Nc3ccc4nc(C)cc(N)c4c3)ccc2n1`, the Potency result was “inactive”.

For the compound `NC(N)=NCCC[C@H](N)C(=O)O`, the activity change, negative = cytotoxicity is 3.74% [at 6.97 µM].

For the compound `CC(CC=O)c1ccccc1` (stereo not given), the Potency result was “inactive”.

For `CCCCCCCCCCCCCCCCCCOS(=O)(=O)O`, the Potency entry is “inactive”.

For `CC(C)Cc1ccc(C(C)C(=O)OCc2ccccn2)cc1` (stereo not given), the Potency result is “inactive”.

As to `CCCNCC(O)COc1ccccc1C(=O)CCc1ccccc1` (stereo not given), the Potency result was “inactive”.

For `CO[C@@H]1[C@H](OC(=O)/C=C/C=C/C=C/C=C/C(=O)O)CC[C@]2(CO2)[C@H]1[C@@]1(C)O[C@@H]1CC=C(C)C`, the Potency entry was “inactive”.

For `Nc1cc(C(=O)O)c(O)c(S(=O)(=O)O)c1`, the Potency result was “inactive”.

In the case of `CC[N+](C)(CC)CCOC(=O)C(O)(c1ccccc1)C1CCCCC1` (stereo not given), the Potency entry is “inactive”.

As to `CCOC(=O)C(=O)CCc1ccccc1`, the Potency result is “inactive”.

As to `Cc1c(N)cccc1[N+](=O)[O-]`, the Potency result was “inactive”.

For the compound `CCCCO`, the Potency entry was “inactive”.

In the case of `Cc1ccc(C(=O)Oc2ccc(C(O)CNC(C)(C)C)cc2OC(=O)c2ccc(C)cc2)cc1` (stereo not given), the Potency is 21.3 µM (active).
